Reference: paper PMC7862700, “An all-to-all approach to the identification of sequence-specific readers for epigenetic DNA modifications on cytosine”

Tests used:
Assay in all cases: DAPPL (digital affinity profiling via proximity ligation, sequencing); 10 mM Tris-HCl pH 7.5, 50 mM NaCl, 1 mM DTT, 4% glycerol, room temperature, 30 min; GST-TFs on glutathione beads, 16-mer random dsDNA library, 0.1% formaldehyde crosslink after washing; high values mean tight binding
FLI1 = biological target: T1, FLI1 (Homo sapiens, UniProt Q01543 1-452); conditions: protein: recombinant; tags: N-terminal GST; dsDNA, one strand shown
T1 sequence: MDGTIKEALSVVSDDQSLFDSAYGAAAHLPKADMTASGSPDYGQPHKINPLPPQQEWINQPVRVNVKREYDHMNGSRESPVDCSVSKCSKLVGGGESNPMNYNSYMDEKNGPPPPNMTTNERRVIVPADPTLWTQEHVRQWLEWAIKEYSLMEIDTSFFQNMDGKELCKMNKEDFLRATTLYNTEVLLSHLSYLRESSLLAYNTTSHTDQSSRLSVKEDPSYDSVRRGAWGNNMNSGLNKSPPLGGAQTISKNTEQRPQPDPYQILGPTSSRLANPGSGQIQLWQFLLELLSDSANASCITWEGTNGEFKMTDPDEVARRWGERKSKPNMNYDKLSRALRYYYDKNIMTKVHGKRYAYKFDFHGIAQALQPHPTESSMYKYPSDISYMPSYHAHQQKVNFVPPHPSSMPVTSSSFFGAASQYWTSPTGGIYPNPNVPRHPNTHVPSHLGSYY
How it was run: (§1)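 Binding signal is given per hexamer as its read frequency for a factor divided by its frequency in the tag-only sample. GST-fused human transcription factors were expressed in yeast, captured on glutathione beads, barcoded with DNA and pooled with that sample, then incubated with 200 nmole of a 16-mer random double-stranded DNA library in Tris/NaCl/DTT/glycerol buffer for 30 min at room temperature. The pools were then washed, crosslinked, proximity-ligated, amplified by PCR and sequenced on an Illumina NextSeq500.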

ELK1 = biological target: T2, ELK1 (Homo sapiens, UniProt P19419 1-428); conditions: protein: recombinant; tags: N-terminal GST; dsDNA, one strand shown
T2 sequence: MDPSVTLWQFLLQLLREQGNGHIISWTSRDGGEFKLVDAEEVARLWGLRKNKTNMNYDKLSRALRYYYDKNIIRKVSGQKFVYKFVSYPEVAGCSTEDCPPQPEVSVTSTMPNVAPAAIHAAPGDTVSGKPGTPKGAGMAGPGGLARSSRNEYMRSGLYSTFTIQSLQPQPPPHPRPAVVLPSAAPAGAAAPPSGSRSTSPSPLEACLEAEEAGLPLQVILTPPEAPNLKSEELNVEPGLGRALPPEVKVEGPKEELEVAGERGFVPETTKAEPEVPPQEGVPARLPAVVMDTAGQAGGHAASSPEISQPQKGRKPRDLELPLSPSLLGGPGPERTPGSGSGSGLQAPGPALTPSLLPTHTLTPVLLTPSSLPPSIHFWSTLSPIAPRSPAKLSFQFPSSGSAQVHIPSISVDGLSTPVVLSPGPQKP
How it was run: as §1

GABPA = biological target: T3, GABPA (Homo sapiens, UniProt Q06546 1-454); conditions: protein: recombinant; tags: N-terminal GST; dsDNA, one strand shown
T3 sequence: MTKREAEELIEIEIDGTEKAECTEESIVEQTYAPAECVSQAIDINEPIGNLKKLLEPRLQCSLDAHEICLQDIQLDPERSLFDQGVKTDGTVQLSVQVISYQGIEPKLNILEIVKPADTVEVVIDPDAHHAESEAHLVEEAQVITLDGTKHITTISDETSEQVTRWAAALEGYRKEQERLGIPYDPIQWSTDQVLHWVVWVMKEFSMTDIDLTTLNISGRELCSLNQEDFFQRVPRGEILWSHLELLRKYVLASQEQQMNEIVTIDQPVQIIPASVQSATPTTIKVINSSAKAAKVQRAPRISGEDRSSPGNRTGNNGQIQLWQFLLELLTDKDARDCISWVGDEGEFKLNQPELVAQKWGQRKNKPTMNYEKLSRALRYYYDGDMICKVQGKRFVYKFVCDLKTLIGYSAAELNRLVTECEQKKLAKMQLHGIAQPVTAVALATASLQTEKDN
How it was run: as §1

ERG = biological target: T4, ERG (Homo sapiens, UniProt P11308 1-479); conditions: protein: recombinant; tags: N-terminal GST; dsDNA, one strand shown
T4 sequence: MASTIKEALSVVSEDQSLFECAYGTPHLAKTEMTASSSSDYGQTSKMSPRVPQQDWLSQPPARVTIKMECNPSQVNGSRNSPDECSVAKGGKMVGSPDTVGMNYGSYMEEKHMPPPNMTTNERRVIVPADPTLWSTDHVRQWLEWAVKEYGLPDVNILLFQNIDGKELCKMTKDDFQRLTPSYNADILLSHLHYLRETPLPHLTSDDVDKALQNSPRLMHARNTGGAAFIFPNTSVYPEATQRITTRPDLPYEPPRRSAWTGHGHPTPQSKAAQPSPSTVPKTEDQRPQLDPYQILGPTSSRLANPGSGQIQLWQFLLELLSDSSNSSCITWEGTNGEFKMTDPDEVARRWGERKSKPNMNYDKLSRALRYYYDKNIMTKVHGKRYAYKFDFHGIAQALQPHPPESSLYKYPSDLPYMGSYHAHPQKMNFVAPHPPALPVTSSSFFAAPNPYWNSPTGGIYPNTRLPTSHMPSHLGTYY
How it was run: as §1

ELF1 = ELF1 (Homo sapiens, UniProt P32519 1-619); conditions: protein: recombinant; tags: N-terminal GST; dsDNA, one strand shown
ELF1, sequence (P32519 whole entry): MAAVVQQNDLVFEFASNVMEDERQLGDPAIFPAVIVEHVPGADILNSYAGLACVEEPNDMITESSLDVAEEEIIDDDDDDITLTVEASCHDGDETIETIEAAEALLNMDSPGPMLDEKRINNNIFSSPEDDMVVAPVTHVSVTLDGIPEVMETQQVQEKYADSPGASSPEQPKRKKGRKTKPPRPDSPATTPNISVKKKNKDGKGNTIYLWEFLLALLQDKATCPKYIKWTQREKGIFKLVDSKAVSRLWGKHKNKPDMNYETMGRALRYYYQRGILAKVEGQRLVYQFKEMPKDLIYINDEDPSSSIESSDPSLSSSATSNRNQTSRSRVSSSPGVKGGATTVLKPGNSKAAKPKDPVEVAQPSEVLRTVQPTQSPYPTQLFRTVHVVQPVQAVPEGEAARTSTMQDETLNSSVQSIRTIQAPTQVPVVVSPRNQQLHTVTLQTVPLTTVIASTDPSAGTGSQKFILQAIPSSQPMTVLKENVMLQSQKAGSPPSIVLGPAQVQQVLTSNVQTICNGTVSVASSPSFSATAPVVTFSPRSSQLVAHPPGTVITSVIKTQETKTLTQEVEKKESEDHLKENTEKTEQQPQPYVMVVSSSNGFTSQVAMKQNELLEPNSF
How it was run: as §1

EHF = biological target: T5, EHF (Homo sapiens, UniProt Q9NZC4 1-300); conditions: protein: recombinant; tags: N-terminal GST; dsDNA, one strand shown
T5 sequence: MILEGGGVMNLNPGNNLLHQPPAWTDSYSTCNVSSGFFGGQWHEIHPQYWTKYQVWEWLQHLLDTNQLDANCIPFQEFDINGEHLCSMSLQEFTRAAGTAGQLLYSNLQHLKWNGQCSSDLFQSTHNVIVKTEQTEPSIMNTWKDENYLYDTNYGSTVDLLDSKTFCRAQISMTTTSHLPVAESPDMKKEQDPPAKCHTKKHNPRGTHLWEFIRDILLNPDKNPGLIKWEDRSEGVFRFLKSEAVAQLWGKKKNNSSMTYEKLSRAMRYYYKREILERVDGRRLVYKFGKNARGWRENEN
How it was run: as §1

SPI1 = SPI1 (Homo sapiens, UniProt P17947 1-270); conditions: protein: recombinant; tags: N-terminal GST; dsDNA, one strand shown
How it was run: as §1

SPIB = SPIB (Homo sapiens, UniProt Q01892 1-262); conditions: protein: recombinant; tags: N-terminal GST; dsDNA, one strand shown
SPIB, sequence (Q01892 whole entry): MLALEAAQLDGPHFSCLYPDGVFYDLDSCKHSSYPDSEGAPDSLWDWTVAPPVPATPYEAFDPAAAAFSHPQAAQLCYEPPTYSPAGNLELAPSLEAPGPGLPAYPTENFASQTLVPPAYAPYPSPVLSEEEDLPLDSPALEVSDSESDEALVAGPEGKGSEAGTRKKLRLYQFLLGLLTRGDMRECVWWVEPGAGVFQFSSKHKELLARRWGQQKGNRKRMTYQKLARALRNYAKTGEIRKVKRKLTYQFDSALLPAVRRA
How it was run: as §1

ELK3 = biological target: T6, ELK3 (Homo sapiens, UniProt P41970 1-407); conditions: protein: recombinant; tags: N-terminal GST; dsDNA, one strand shown
T6 sequence: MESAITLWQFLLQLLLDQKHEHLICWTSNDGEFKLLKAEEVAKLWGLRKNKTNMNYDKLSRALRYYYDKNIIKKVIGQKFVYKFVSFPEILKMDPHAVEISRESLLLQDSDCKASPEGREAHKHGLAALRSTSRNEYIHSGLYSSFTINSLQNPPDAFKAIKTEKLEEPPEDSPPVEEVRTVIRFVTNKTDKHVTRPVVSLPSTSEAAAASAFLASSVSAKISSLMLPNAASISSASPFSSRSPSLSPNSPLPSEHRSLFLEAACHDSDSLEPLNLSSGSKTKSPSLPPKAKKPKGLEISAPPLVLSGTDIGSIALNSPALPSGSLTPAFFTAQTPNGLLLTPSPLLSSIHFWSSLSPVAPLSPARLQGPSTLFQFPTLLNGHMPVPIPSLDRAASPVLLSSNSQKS
How it was run: as §1

FEV = biological target: T7, FEV (Homo sapiens, UniProt Q99581 1-238); conditions: protein: recombinant; tags: N-terminal GST; dsDNA, one strand shown
T7 sequence: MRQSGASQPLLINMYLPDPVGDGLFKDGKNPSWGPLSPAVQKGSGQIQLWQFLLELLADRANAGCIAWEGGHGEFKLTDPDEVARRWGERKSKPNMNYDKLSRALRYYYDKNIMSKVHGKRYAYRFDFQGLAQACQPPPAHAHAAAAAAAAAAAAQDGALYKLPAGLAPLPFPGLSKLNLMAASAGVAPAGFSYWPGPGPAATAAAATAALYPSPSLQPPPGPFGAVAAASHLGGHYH
How it was run: as §1

ETV5 = ETV5 (Homo sapiens, UniProt P41161 1-510); conditions: protein: recombinant; tags: N-terminal GST; dsDNA, one strand shown
ETV5, sequence (P41161 whole entry): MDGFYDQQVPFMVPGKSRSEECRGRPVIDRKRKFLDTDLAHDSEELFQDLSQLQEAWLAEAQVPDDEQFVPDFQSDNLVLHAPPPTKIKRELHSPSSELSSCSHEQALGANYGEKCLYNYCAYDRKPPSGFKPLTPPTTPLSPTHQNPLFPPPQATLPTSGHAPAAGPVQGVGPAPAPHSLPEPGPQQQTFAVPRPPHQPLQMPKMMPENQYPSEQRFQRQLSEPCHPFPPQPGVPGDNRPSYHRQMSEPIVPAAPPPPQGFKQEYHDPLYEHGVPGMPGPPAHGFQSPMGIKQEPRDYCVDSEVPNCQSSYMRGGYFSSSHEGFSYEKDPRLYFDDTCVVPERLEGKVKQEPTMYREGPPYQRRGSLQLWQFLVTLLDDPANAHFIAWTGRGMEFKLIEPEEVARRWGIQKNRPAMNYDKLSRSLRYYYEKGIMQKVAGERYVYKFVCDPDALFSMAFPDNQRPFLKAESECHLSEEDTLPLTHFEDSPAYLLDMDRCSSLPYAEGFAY
How it was run: as §1

HSF1 = HSF1 (Homo sapiens, UniProt Q00613 1-529); conditions: protein: recombinant; tags: N-terminal GST; chain copies: 3; dsDNA, one strand shown
HSF1, sequence (Q00613 whole entry): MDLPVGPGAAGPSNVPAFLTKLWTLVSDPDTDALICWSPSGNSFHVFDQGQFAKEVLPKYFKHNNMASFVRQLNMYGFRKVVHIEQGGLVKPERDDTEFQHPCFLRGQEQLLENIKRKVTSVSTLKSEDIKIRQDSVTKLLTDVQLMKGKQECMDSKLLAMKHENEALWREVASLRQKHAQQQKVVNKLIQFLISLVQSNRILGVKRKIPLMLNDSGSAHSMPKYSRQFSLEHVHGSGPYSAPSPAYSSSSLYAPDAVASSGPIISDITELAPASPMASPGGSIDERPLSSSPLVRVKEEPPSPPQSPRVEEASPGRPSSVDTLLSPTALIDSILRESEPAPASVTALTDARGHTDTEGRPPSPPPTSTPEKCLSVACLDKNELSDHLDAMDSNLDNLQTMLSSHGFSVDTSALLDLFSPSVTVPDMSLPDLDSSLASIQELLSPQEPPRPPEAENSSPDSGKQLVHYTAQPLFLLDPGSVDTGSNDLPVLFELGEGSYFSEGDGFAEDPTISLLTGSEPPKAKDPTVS
How it was run: as §1

SPIC = biological target: T8, SPIC (Homo sapiens, UniProt Q8N5J4 1-248); conditions: protein: recombinant; tags: N-terminal GST; dsDNA, one strand shown
T8 sequence: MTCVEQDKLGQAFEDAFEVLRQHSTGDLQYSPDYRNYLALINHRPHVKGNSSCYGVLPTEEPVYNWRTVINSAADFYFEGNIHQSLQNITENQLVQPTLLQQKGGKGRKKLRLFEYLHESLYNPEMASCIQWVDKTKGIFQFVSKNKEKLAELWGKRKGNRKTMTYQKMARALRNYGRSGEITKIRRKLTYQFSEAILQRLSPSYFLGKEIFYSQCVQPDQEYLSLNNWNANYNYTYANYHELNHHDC
How it was run: as §1

ELF4 = ELF4 (Homo sapiens, UniProt Q99607 1-663); conditions: protein: recombinant; tags: N-terminal GST; dsDNA, one strand shown
ELF4, sequence (Q99607 whole entry): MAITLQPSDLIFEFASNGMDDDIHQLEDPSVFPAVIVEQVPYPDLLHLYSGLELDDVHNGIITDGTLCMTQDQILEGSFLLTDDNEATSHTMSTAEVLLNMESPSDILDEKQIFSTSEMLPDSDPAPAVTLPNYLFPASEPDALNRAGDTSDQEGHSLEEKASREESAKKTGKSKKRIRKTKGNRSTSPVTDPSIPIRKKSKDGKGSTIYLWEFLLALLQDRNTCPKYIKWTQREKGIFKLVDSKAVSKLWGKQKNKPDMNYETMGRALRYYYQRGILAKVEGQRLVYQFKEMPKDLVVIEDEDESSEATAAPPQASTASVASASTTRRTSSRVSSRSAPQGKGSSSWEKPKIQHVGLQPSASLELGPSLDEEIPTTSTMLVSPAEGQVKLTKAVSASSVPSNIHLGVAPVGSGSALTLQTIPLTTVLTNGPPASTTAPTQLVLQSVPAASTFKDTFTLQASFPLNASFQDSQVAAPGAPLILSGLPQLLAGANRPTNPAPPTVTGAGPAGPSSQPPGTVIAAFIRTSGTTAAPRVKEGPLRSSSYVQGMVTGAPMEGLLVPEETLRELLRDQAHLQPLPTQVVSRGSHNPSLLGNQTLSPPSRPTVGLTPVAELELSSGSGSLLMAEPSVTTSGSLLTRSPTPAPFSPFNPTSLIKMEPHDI
How it was run: as §1

ETV2 = biological target: T9, ETV2 (Homo sapiens, UniProt O00321 1-342); conditions: protein: recombinant; tags: N-terminal GST; dsDNA, one strand shown
T9 sequence: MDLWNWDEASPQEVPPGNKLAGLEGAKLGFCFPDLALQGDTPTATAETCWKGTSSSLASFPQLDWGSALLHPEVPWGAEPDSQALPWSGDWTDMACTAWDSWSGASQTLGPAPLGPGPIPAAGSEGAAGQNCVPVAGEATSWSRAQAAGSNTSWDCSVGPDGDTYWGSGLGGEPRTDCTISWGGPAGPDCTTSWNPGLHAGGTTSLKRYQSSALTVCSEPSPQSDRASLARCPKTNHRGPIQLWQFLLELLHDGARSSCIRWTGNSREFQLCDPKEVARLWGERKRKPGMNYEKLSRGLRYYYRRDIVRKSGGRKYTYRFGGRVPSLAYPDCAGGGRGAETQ
How it was run: as §1

ELF3 = biological target: T10, ELF3 (Homo sapiens, UniProt P78545 1-371); conditions: protein: recombinant; tags: N-terminal GST; dsDNA, one strand shown
T10 sequence: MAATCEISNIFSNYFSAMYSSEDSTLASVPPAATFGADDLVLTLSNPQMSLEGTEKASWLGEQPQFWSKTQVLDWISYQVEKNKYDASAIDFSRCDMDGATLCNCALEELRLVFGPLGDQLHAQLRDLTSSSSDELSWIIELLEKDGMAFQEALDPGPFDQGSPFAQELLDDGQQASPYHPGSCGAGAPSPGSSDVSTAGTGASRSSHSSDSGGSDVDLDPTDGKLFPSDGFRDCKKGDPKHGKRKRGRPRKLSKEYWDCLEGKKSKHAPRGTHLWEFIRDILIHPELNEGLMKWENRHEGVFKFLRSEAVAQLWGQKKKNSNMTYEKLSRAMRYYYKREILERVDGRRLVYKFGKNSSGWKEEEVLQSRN
How it was run: as §1

CRX = CRX (Homo sapiens, UniProt O43186 1-299); conditions: protein: recombinant; tags: N-terminal GST; dsDNA, one strand shown
CRX, sequence (O43186 whole entry): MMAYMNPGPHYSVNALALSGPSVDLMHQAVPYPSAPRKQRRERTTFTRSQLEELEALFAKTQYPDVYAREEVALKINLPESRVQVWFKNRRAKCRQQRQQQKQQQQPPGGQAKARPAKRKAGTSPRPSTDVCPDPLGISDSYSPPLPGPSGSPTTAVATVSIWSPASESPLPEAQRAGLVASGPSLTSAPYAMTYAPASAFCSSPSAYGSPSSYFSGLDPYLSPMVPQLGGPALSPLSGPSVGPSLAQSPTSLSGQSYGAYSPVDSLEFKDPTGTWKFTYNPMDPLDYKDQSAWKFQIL
How it was run: as §1

ETV1 = ETV1 (Homo sapiens, UniProt P50549 1-477); conditions: protein: recombinant; tags: N-terminal GST; dsDNA, one strand shown
ETV1, sequence (P50549 whole entry): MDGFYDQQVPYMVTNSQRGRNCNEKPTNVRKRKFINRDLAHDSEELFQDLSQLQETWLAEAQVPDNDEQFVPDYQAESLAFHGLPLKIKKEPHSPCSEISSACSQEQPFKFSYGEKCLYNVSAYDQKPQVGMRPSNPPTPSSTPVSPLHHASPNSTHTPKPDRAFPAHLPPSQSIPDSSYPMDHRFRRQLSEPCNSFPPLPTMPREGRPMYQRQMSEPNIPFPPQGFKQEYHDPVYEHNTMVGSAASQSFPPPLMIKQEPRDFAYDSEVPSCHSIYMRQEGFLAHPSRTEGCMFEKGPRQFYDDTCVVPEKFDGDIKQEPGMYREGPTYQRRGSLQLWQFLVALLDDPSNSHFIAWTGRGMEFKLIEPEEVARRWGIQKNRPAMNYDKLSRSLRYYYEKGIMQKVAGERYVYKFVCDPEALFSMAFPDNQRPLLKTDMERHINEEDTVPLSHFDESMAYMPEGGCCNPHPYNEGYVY
How it was run: as §1

Row | Sequence | binding signal (FLI1) | binding signal (ELK1) | binding signal (GABPA) | binding signal (ERG) | binding signal (ELF1) | binding signal (EHF) | binding signal (SPI1) | binding signal (SPIB) | binding signal (ELK3) | binding signal (FEV) | binding signal (ETV5) | binding signal (HSF1) | binding signal (SPIC) | binding signal (ELF4) | binding signal (ETV2) | binding signal (ELF3) | binding signal (CRX) | binding signal (ETV1)
1 | CTTACG | 1.16 fold enrichment (6-mer frequency, TF over GST control) | 1.15 fold enrichment (6-mer frequency, TF over GST control) | 1.11 fold enrichment (6-mer frequency, TF over GST control) | 1.02 fold enrichment (6-mer frequency, TF over GST control) | 1.1 fold enrichment (6-mer frequency, TF over GST control) | 1.07 fold enrichment (6-mer frequency, TF over GST control) | 1.09 fold enrichment (6-mer frequency, TF over GST control) | 1.06 fold enrichment (6-mer frequency, TF over GST control) | 1.07 fold enrichment (6-mer frequency, TF over GST control) | 1.06 fold enrichment (6-mer frequency, TF over GST control) | 1.12 fold enrichment (6-mer frequency, TF over GST control) | 1.14 fold enrichment (6-mer frequency, TF over GST control) | 1.02 fold enrichment (6-mer frequency, TF over GST control) | 1.14 fold enrichment (6-mer frequency, TF over GST control) | 1.1 fold enrichment (6-mer frequency, TF over GST control) | 1.11 fold enrichment (6-mer frequency, TF over GST control) | 1.5 fold enrichment (6-mer frequency, TF over GST control) | 
2 | ACTTAG | 1.04 fold enrichment (6-mer frequency, TF over GST control) | 1.06 fold enrichment (6-mer frequency, TF over GST control) | 1.11 fold enrichment (6-mer frequency, TF over GST control) | 1.09 fold enrichment (6-mer frequency, TF over GST control) | 1.05 fold enrichment (6-mer frequency, TF over GST control) | 1.11 fold enrichment (6-mer frequency, TF over GST control) | 1.05 fold enrichment (6-mer frequency, TF over GST control) | 1.11 fold enrichment (6-mer frequency, TF over GST control) | 1.17 fold enrichment (6-mer frequency, TF over GST control) | 1.03 fold enrichment (6-mer frequency, TF over GST control) | 1.16 fold enrichment (6-mer frequency, TF over GST control) | 1.27 fold enrichment (6-mer frequency, TF over GST control) | 1.1 fold enrichment (6-mer frequency, TF over GST control) | 1.03 fold enrichment (6-mer frequency, TF over GST control) | 1.12 fold enrichment (6-mer frequency, TF over GST control) | 1.2 fold enrichment (6-mer frequency, TF over GST control) | 1.72 fold enrichment (6-mer frequency, TF over GST control) | 1.04 fold enrichment (6-mer frequency, TF over GST control)
